Experiment [1] can be described thus: StAR promoter reporter inhibitors, counter-screen for LRH-1 inverse agonist project, cell-based, luminescence, high throughput (AID 651611; in the data active = inhibition above about 28%). To be noted: StAR promoter luciferase reporter counterscreen, at 3.6 µM, stronger effect = higher value. Background: Counterscreens check selectivity or assay interference.
In experiment [2] the target is Nuclear receptor subfamily 5 group A member 2 (Homo sapiens) (UniProt O00482). Briefly: NR5A2 activity suppression in reporter cells – cell-based, luminescence, confirmation (AID 651613).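 Note: HEK293T cells co-transfected with LRH-1 and StAR promoter luciferase reporter; 0% = vehicle wells and 100% = parental cells lacking receptor.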 The note with it: cell-based LRH-1 luciferase reporter, inverse agonism; at 3.6 µM; stronger effect = higher value. On the technique in general: Reporter assays use an easily measured gene product as a stand-in for the process of interest.
Nuclear receptor subfamily 5 group A member 2 (Homo sapiens), sequence (O00482 whole entry, looked up): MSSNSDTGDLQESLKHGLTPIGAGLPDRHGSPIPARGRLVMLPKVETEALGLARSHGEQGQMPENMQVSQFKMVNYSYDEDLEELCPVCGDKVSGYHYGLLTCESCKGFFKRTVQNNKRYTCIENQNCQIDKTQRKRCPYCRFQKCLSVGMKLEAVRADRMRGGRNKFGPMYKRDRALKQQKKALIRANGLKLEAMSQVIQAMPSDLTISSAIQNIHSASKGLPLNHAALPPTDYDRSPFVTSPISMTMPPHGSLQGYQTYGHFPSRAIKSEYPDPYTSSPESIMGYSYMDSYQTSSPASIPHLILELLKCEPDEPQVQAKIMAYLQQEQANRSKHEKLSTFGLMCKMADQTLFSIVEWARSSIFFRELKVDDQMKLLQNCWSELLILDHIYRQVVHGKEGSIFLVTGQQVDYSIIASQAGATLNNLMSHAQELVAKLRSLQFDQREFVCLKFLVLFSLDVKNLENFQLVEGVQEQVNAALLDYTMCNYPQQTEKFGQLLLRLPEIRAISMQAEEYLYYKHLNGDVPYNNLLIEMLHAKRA

Experiment [3] concerns the target Steroidogenic factor 1 (Homo sapiens) (UniProt Q13285). The experiment in a line: inverse agonism at SF1 nuclear receptor – cell-based, luminescence, high throughput, counter-screen for LRH-1 inverse agonist project (AID 651614; in the data active = inhibition above about 44%;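 note: cells cotransfected with StAR promoter reporter and SF1 expression vector; 0% = vehicle on cells with receptor and 100% = vehicle on cells lacking receptor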). The note with it: cell-based SF1 luciferase reporter, at 3.6 µM, stronger effect = higher value.
Experiment [4] can be described thus: compounds suppressing VP16-driven luciferase signal – cell-based, luminescence, high throughput, counter-screen for LRH-1 inverse agonist project (AID 651615; in the data active = inhibition above about 33%). The note with it: Gal4-VP16 luciferase reporter cells, at 3.6 µM, stronger effect = higher value.

Each structure is given as a SMILES string. A number with no mark means an inactive call. Calls of active or inactive are those of the source. Cut-off read from the data, not from the text of the source, unless noted: active = inhibition above about 42%; inactive = the rest.

Steroidogenic factor 1 (Homo sapiens), sequence (Q13285 whole entry, looked up, the tested form may be a part): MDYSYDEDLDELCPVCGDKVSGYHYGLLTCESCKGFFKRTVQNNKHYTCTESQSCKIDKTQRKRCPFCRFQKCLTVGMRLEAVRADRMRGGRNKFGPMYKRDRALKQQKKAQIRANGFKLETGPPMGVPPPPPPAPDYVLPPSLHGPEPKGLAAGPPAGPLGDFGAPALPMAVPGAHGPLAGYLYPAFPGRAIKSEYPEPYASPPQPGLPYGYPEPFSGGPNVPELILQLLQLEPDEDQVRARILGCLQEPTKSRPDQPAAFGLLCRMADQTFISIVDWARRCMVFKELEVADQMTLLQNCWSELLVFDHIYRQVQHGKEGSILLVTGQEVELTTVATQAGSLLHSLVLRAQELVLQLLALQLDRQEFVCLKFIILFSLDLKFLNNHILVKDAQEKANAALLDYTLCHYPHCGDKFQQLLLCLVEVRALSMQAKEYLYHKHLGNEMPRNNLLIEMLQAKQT

As for `O=C(CN1C(=O)NC2(CCOc3ccccc32)C1=O)Nc1cccc([N+](=O)[O-])c1` (centres undefined), the inhibition in experiment [1] was 13.7%; in experiment [2], 58.6% (active); in experiment [3], 53.6% (active); in experiment [4], -15.2%.
The corresponding values for `COc1ccc(NS(=O)(=O)c2ccc(-c3coc(C)n3)cc2)cc1OC` are 15.6%, 65.6% (active), 64.7% (active) and 51.4% (active).
On the same counts, the results for `COc1ccc(CCNC(=O)CSc2nnc(CNC(=O)c3cccs3)o2)cc1OC` are 4.32%, 56.7% (active), 50% (active) and 1.47%.
In the case of `O=C(Nc1ccc2c(c1)CCCN2C(=O)c1ccco1)c1cc([N+](=O)[O-])ccc1Cl`, the inhibition in experiment [1] was 51.9% (active); in experiment [2], 39.3%; in experiment [3], 59.1% (active); in experiment [4], 33.9% (active).
The corresponding values for `CCN(CC)S(=O)(=O)c1ccc(N2CCCC2)c(NC(=O)c2ccc([N+](=O)[O-])o2)c1` are 19.4%, 55.4% (active), 56.6% (active) and 10.5%.
On the same counts, the results for `Cc1cc(C(=O)N/N=C/c2ccc([N+](=O)[O-])o2)c(C)o1` are 9.16%, 71.5% (active), 65.2% (active) and 3.18%.
The corresponding values for `CCOC(=O)c1ccc(NC(=O)CSc2nnc(COc3ccccc3OC)n2C)cc1` are -2.53%, 40.4%, 35.7% and -6.59%.
Regarding `O=S(=O)(c1ccc(-c2csc(Nc3ccc(F)cc3)n2)cc1)N1CCCC1`, the inhibition was 15.5% in experiment [1], 66.7% (active) in experiment [2], 56.4% (active) in experiment [3] and 35.4% (active) in experiment [4].
On to `O=C(COc1ccc2c3c(c(=O)oc2c1)CCC3)NCc1ccncc1`, for which the inhibition is 0.83% in experiment [1], 50% (active) in experiment [2], 41.4% in experiment [3] and -2.51% in experiment [4].
On the same counts, the results for `COc1cccc(C2c3cc4c(cc3OC(NNC(N)=O)C2C)OCO4)c1O` (centres undefined) are 24.7%, 59% (active), 60.1% (active) and 26.5%.
The corresponding values for `CC(=O)Nc1ccc(NC(=O)COC(=O)c2cc(S(=O)(=O)N3CCCC3)ccc2O)cc1` are 21%, 58.9% (active), 61.4% (active) and -14.8%.
On the same counts, the results for `CCc1nc(SCC(=O)c2ccccc2)c2ccccc2n1` are 7.58%, 45.8% (active), 55.3% (active) and -18.1%.
As to `Cc1nn(Cc2ccc(Cl)cc2)c(C)c1NC(=O)c1cc(C(C)C)on1`, the inhibition in experiment [1] is 16.2%; in experiment [2], 44.9% (active); in experiment [3] it was 64.8% (active); in experiment [4], 16%.
On the same counts, the results for `c1ccc(-c2nc(N3CCCCCC3)c3ccccc3n2)nc1` are 24.7%, 63.5% (active), 74.8% (active) and 39.3% (active).
The corresponding values for `O=C(COC(=O)c1ccc(S(=O)(=O)N2CCCC2)cc1)Nc1ccc(N2CCOCC2)cc1` are 18.1%, 48.5% (active), 57.4% (active) and -7.59%.
On the same counts, the results for `Cc1ccc(OCCC(=O)OCC(=O)Nc2ccc(N3CCOCC3)cc2)cc1` are 16.6%, 54.8% (active), 46.6% (active) and -7.59%.
Consider `Cc1ccc(-c2nn3c(C)nnc3s2)cc1NC(=O)c1cccs1`, for which the inhibition in experiment [1] is 17.1%; in experiment [2], 67.5% (active); in experiment [3], 69.4% (active); in experiment [4] it was -15.2%.
The corresponding values for `COC(=O)c1cc2c(-c3ccccc3)cc3ccccn3c-2c1C(=O)OC` are 11.5%, 62.3% (active), 54.5% (active) and 0.7%.
On the same counts, the results for `COC(=O)c1ccc(NC(=O)CSc2nc3ncccc3[nH]2)cc1` are -4.1%, 50.8% (active), 52.6% (active) and -13.4%.
Regarding `COc1cccc(-c2nc(NCC3CCCO3)c3ccccc3n2)c1O` (centres undefined), the inhibition in experiment [1] was 31.9% (active); in experiment [2] it was 64.7% (active); in experiment [3] it was 59.1% (active); in experiment [4] it was -15.4%.
On to `CCOc1ccc(NC(=O)CSc2nc(O)c(C)c(=O)n2-c2ccc(F)cc2)cc1`, for which the inhibition in experiment [1] was 5.33%; in experiment [2], 60.6% (active); in experiment [3] it was 50.6% (active); in experiment [4], -14.2%.
Take `N#CCc1ccc(OCCCN2CCC(C(O)(c3ccccc3)c3ccccc3)CC2)cc1`: the inhibition was 8.39% in experiment [1], 40.8% in experiment [2], 27.8% in experiment [3] and 12.4% in experiment [4].
The corresponding values for `c1cncc(-c2nc(N3CCCCCC3)c3ccccc3n2)c1` are 20.8%, 56.4% (active), 62.8% (active) and 10.4%.
Turning to `Cc1c(F)cccc1NS(=O)(=O)c1ccc(N2CCCC2=O)cc1`, the inhibition was -2.14% in experiment [1], 56% (active) in experiment [2], 47.1% (active) in experiment [3] and 3.58% in experiment [4].
On the same counts, the results for `CC1CCC2(CC1)NC(=O)N(CC(=O)Nc1ccc3c(c1)CCC3)C2=O` (centres undefined) are 39.1% (active), 49.1% (active), 48.9% (active) and 12.8%.
Turning to `O=C(c1ccc([N+](=O)[O-])o1)N1CCc2ccccc21`, the inhibition was -6.72% in experiment [1], 51.8% (active) in experiment [2], 59% (active) in experiment [3] and -36.3% in experiment [4].

Usually inhibition stands for the relative decrease from the control value, in per cent.

Source of the values: PubChem BioAssay.
